# Assay results reported in PubChem BioAssay.
# Molecular target: Tumor necrosis factor receptor superfamily member 10B (Homo sapiens) (UniProt O14763)
# Experiment: viability loss of caspase-8 NB7 cells with TRAIL – with/without TRAIL, luminescence panel, confirmation (AID 651596)
# Conditions: NB7 neuroblastoma + caspase-8, TRAIL sensitization, NB7 Caspase-8, with TRAIL, mean of runs, at 10 µM, stronger effect = higher value
# Tumor necrosis factor receptor superfamily member 10B (Homo sapiens), sequence (O14763 whole entry, looked up): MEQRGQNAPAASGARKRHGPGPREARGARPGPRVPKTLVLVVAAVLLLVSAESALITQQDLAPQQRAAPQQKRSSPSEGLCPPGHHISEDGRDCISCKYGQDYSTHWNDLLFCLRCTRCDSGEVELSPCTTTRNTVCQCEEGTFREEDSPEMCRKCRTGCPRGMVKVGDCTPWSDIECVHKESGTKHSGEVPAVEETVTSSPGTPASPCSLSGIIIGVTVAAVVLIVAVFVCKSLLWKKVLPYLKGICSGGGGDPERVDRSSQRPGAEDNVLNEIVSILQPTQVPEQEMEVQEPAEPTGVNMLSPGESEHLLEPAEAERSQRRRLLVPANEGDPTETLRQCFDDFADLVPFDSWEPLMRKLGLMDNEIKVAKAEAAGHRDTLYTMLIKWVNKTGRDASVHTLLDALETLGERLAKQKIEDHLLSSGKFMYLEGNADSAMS
row,SMILES,activity
1,COC(=O)c1ccc(CCc2cc(O)c(Br)cc2O)cc1,15%
2,N/C(=N\OC(=O)c1ccc(Cl)cc1)c1ccn[nH]1,94.7%
3,COc1ccc2cc(-c3ccccc3)ncc2c1,63.8%
4,COc1ccc2sc(NC(=O)c3ccco3)nc2c1,68.9%
5,CN(C)c1ncnc2c1ncn2C1OC(CO)C(O)C1O (stereo not given),57.1%
6,COc1ccc2oc(-c3ccc(NC(=O)c4ccc(N5CCOCC5)c([N+](=O)[O-])c4)cc3)nc2c1,52%
7,O=C(Nc1cccc(Cl)c1)c1nc[nH]c1C(=O)NCCCNC(=O)c1[nH]cnc1C(=O)Nc1cccc(Cl)c1,45.5%
8,CN(C)c1cccc(/C=C(\C#N)c2ccccc2)c1,28.8%
9,N/C(Cc1ccc(Cl)c(Cl)c1)=N\OC(=O)c1cccs1,49.6%
10,Cc1ccc(C(=O)N/C(=C\c2ccc(-c3ccccc3[N+](=O)[O-])o2)C(=O)NCCCN(C)C)cc1,18.7%
11,Cc1cc(NC(=O)c2ccc3c(c2)OCO3)no1,46.2%
12,CCc1ccc2nc(N(CCCN(C)C)C(=O)c3ccc(S(=O)(=O)N4CCCc5ccccc54)cc3)sc2c1,38.9%
13,CC(C)c1ccc(NC(=O)Nc2nc(C(N)C3CCCCC3)cs2)cc1 (stereo not given),92.2%
14,Cc1ccc2nc(NC(=O)c3ccco3)sc2c1,80.4%
15,Cc1nc2nc(C)n(CCN3CCOCC3)c(=O)c2c(-c2cccc([N+](=O)[O-])c2)c1C(=O)CCCCCCCCCCN1CCC(c2ccccc2)(c2ccccc2)CC1,92.6%
16,CCS(=O)(=O)c1ncc(Cl)c(C(=O)Nc2ccc(S(=O)(=O)N3CCC(C)CC3)cc2)n1,95.2%
17,O=C(COc1ccc(CO)cc1Cl)Nc1ccc(F)cc1,44.5%
18,CCSc1ccc(-c2cc(NC=O)c3ncc(-c4cccc(C(=O)NCCN(C)C)c4)n3c2)cc1,50.4%
19,CCOc1ccc(C(=O)O/N=C(\N)c2ccccn2)cc1OCC,82.3%
20,COc1ccc(N2C(N)=NC(N)=NC2(C)C)cc1,78.6%

row,SMILES,activity
1,O=S(=O)(c1ccc(Br)cc1)N1CCN(c2ccc3nnc(-c4ccccc4)n3n2)CC1,76.2%
2,N/C(=N\OC(=O)c1ccc2ccccc2c1)c1ccccc1Cl,99.4%
3,COc1ccc(/C=N/OC(=O)Nc2ccccc2OC)cc1,56.9%
4,COc1cccc(NC(=O)Nc2ccc3c(c2)nc(C)n3C)c1,83.7%
5,O=C(Nc1ccc2c(c1)OCCO2)c1ccccc1,53.7%
6,CC(C)N(Cc1ccccc1)C(=O)COC(=O)c1cnc(Cl)c(Cl)c1,81.2%
7,Cc1cc2ncc(-c3ncc(C(F)(F)F)cc3Cl)cn2n1,45.7%
8,Cc1cccc(-c2noc(-c3ccc4c(c3)OCO4)n2)c1,64.6%
9,COC(=O)c1ccc2nc(-c3ccc4c(c3)OCO4)cn2c1,74.5%
10,O=C(Nc1ccccc1)c1cc(C2CCCN(C(=O)C3CC3)C2)on1 (stereo not given),48.6%
11,Cc1ccc2nc(NC(=O)c3ccccc3F)sc2c1,67.5%
12,CCCOc1ccc(-c2nc(N3CCN(C)CC3)c3ccccc3n2)cc1,71%
13,Cc1nc2c(-c3ccc(F)cc3)cnn2c(N)c1-c1ccc(F)cc1,66.2%
14,O=C(Nc1nnc(/N=C/c2ccco2)s1)c1ccc(F)cc1,39.8%
15,CCCc1ccc(C(=O)NC(=O)c2ccccc2O)cc1,78.6%
16,O=C(Nc1ccc2c(c1)OCO2)c1ccc(Cl)cc1Cl,72.1%
17,O=C(Nc1ccccn1)c1ccc2c(c1)OCCO2,49.8%
18,COc1ccc(NC(=O)c2ccc(C)cc2)cc1,66.1%
19,COC(=O)c1c(NC(=O)COc2ccc(Cl)cc2Cl)sc2c1CC(C)(C)NC2(C)C,98.7%
20,CSCCC(NC(=O)c1ccc(Cl)c([N+](=O)[O-])c1)C(=O)N1CCN(C/C=C/c2ccccc2)CC1 (stereo not given),36.3%

# System: not listed separately
# Experiment: as above
# Conditions: NB7 neuroblastoma + caspase-8, without TRAIL, NB7 Caspase-8, without TRAIL, mean of runs, at 10 µM
row,SMILES,activity
1,COC(=O)c1ccc(CCc2cc(O)c(Br)cc2O)cc1,19.7%
2,N/C(=N\OC(=O)c1ccc(Cl)cc1)c1ccn[nH]1,91%
3,COc1ccc2cc(-c3ccccc3)ncc2c1,63.7%
4,COc1ccc2sc(NC(=O)c3ccco3)nc2c1,74.8%
5,CN(C)c1ncnc2c1ncn2C1OC(CO)C(O)C1O (stereo not given),45.3%
6,COc1ccc2oc(-c3ccc(NC(=O)c4ccc(N5CCOCC5)c([N+](=O)[O-])c4)cc3)nc2c1,24.4%
7,O=C(Nc1cccc(Cl)c1)c1nc[nH]c1C(=O)NCCCNC(=O)c1[nH]cnc1C(=O)Nc1cccc(Cl)c1,77.4%
8,CN(C)c1cccc(/C=C(\C#N)c2ccccc2)c1,40.8%
9,N/C(Cc1ccc(Cl)c(Cl)c1)=N\OC(=O)c1cccs1,39.5%
10,Cc1ccc(C(=O)N/C(=C\c2ccc(-c3ccccc3[N+](=O)[O-])o2)C(=O)NCCCN(C)C)cc1,31.6%
11,Cc1cc(NC(=O)c2ccc3c(c2)OCO3)no1,48.3%
12,CCc1ccc2nc(N(CCCN(C)C)C(=O)c3ccc(S(=O)(=O)N4CCCc5ccccc54)cc3)sc2c1,63.9%
13,CC(C)c1ccc(NC(=O)Nc2nc(C(N)C3CCCCC3)cs2)cc1 (stereo not given),99.3%
14,Cc1ccc2nc(NC(=O)c3ccco3)sc2c1,76.2%
15,Cc1nc2nc(C)n(CCN3CCOCC3)c(=O)c2c(-c2cccc([N+](=O)[O-])c2)c1C(=O)CCCCCCCCCCN1CCC(c2ccccc2)(c2ccccc2)CC1,89.9%
16,CCS(=O)(=O)c1ncc(Cl)c(C(=O)Nc2ccc(S(=O)(=O)N3CCC(C)CC3)cc2)n1,98.8%
17,O=C(COc1ccc(CO)cc1Cl)Nc1ccc(F)cc1,47.6%
18,CCSc1ccc(-c2cc(NC=O)c3ncc(-c4cccc(C(=O)NCCN(C)C)c4)n3c2)cc1,87.7%
19,CCOc1ccc(C(=O)O/N=C(\N)c2ccccn2)cc1OCC,88.9%
20,COc1ccc(N2C(N)=NC(N)=NC2(C)C)cc1,86.5%

row,SMILES,activity
1,O=S(=O)(c1ccc(Br)cc1)N1CCN(c2ccc3nnc(-c4ccccc4)n3n2)CC1,64.3%
2,N/C(=N\OC(=O)c1ccc2ccccc2c1)c1ccccc1Cl,99.2%
3,COc1ccc(/C=N/OC(=O)Nc2ccccc2OC)cc1,63.3%
4,COc1cccc(NC(=O)Nc2ccc3c(c2)nc(C)n3C)c1,82.8%
5,O=C(Nc1ccc2c(c1)OCCO2)c1ccccc1,54.6%
6,CC(C)N(Cc1ccccc1)C(=O)COC(=O)c1cnc(Cl)c(Cl)c1,72%
7,Cc1cc2ncc(-c3ncc(C(F)(F)F)cc3Cl)cn2n1,41.9%
8,Cc1cccc(-c2noc(-c3ccc4c(c3)OCO4)n2)c1,60.1%
9,COC(=O)c1ccc2nc(-c3ccc4c(c3)OCO4)cn2c1,76%
10,O=C(Nc1ccccc1)c1cc(C2CCCN(C(=O)C3CC3)C2)on1 (stereo not given),32.4%
11,Cc1ccc2nc(NC(=O)c3ccccc3F)sc2c1,64%
12,CCCOc1ccc(-c2nc(N3CCN(C)CC3)c3ccccc3n2)cc1,67.7%
13,Cc1nc2c(-c3ccc(F)cc3)cnn2c(N)c1-c1ccc(F)cc1,57%
14,O=C(Nc1nnc(/N=C/c2ccco2)s1)c1ccc(F)cc1,28.4%
15,CCCc1ccc(C(=O)NC(=O)c2ccccc2O)cc1,75.5%
16,O=C(Nc1ccc2c(c1)OCO2)c1ccc(Cl)cc1Cl,67.6%
17,O=C(Nc1ccccn1)c1ccc2c(c1)OCCO2,47.5%
18,COc1ccc(NC(=O)c2ccc(C)cc2)cc1,60.3%
19,COC(=O)c1c(NC(=O)COc2ccc(Cl)cc2Cl)sc2c1CC(C)(C)NC2(C)C,99.3%
20,CSCCC(NC(=O)c1ccc(Cl)c([N+](=O)[O-])c1)C(=O)N1CCN(C/C=C/c2ccccc2)CC1 (stereo not given),24.4%
